Screens (PubChem)
Compounds with a hit are over-represented: about 12% of the library has one in this group of screens.
HP1b binding inh – inhibitors of HP1-beta chromodomain binding to methylated histone tails; AID 540317; 390,000 compounds, 0.56% hits; Potency, µM (highest dose often 114 µM), usual class: inhibitors; P83916; AlphaScreen HP1-beta / biotin-H3K9me3 peptide binding; further: nearly all actives have a fitted effect of over 70% in size
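Compound inhibition of the preformed complex between 50 nM HP1-beta and 50 nM biotinylated H3K9me3 peptide was read by AlphaScreen. Buffer was PBS pH 7.4 with 0.01% Tween-20. Incubations ran 30 min at room temperature, with 10 ug/mL donor/acceptor beads.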
PLK1 PBD block – inhibitors of human PLK1 polo-box domain binding; Plk1 PBD binding of FITC phosphopeptide, fluorescence polarization; AID 720504; Potency, µM, actives largely listed as inhibitors; 360,000 compounds, 2.8% hits; further: series mostly up to about 57 µM; nearly all actives have a fitted effect of over 65% in size
G9a inh – G9a (human) methyltransferase inhibition | Q96KQ7 | G9a H3K9 monomethylation, AlphaScreen, 2 h | Potency, µM (highest dose often 102 µM), most hits filed as inhibitors | 350,000 compounds, 8.8% hits; further: nearly all actives have a fitted effect of over 75% in size
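Signal arises when biotinylated H3K9 peptide, once monomethylated, bridges streptavidin donor and antibody-captured acceptor beads. Enzyme at 20 nM was preincubated 15 min with test compounds; peptide 500 nM and SAM 20 uM then reacted for 2 h.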
JMJD2A Tudor inh – inhibitors of human JMJD2A Tudor domain | AlphaScreen JMJD2A-Tudor / H3K4me3 peptide binding | Potency, µM (series often up to 114 µM), most hits filed as inhibitors | 390,000 compounds, 4.4% hits; further: nearly all actives have a fitted effect of over 50% in size
PI5P4K alpha inh – blocks human PI5P4K alpha kinase activity; max response, %; AID 652105; 330,000 compounds, 1.2% hits; PI5P4Kalpha enzyme, ADP-Glo luminescence, 60 min; stronger effect = lower value; active means max response of -50% or lower; inconclusive means between -30% and -50%; inactive means -30% or higher; further: value at the top dose of about 77 µM
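ADP-Glo luminescence end-point read after a 60 min room-temperature kinase reaction of PI5P4Kalpha plus substrate, initiated with ATP at 5 microM final. Buffer: 0.038 M HEPES pH 7.4, EGTA, 0.1% CHAPS, 5% DMSO.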
BAZ2B block – blocks human BAZ2B. 360,000 compounds, 4.4% hits. Q9UIF8. AlphaScreen BAZ2B-H3K14Ac peptide displacement. AID 504333. Potency, µM (doses to about 114 µM), usual class: inhibitors; further: nearly all actives have a fitted effect of over 60% in size
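AlphaScreen displacement of biotin-H3(5-23)K14Ac peptide (50 nM final) from BAZ2B (50 nM final) in PBS pH 7.4, 0.01% Tween-20; complex preformed 30 min RT, then compounds (top 110 uM) 30 min RT, beads 20 min dark.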
Each line names hits and unclear results; the compound was inactive in the other large screens; ! = not active in a repeat. Unless noted, the call rests on the fitted dose curve; in most records, active means well fitted curve in the direction sought with a large enough effect; inconclusive means small, poorly fitted or top-dose-only effect, or another doubt; inactive means no such curve, though single readings can be large; an effect the other way counts as inactive or inconclusive.

CC(=O)Nc1ccc(S(=O)(=O)N2CCCN(S(=O)(=O)c3ccc4c(c3)OCCO4)CC2)cc1	none (no result: HP1b binding inh, PLK1 PBD block, G9a inh, PI5P4K alpha inh, BAZ2B block)
CCCCC[n+]1ccn(-c2nc3ccccc3nc2[N-]S(=O)(=O)c2ccccc2)c1	BAZ2B block 20µM
Cc1ccc(CN2C(=O)N/C(=C\c3cccn3-c3cccc(C(=O)O)c3)C2=O)cc1	HP1b binding inh inconclusive, PLK1 PBD block inconclusive, G9a inh 16µM, JMJD2A Tudor inh 45µM, PI5P4K alpha inh inconclusive, BAZ2B block 35µM
CC(C)C[C@H](NC(=O)C1OC1C(=O)O)C(=O)NCCCCN=C(N)N (some centres undefined)	none (no result: HP1b binding inh, PLK1 PBD block, JMJD2A Tudor inh, PI5P4K alpha inh, BAZ2B block)
CCN(CC)S(=O)(=O)c1ccc(NC(=O)CSc2nnc3c(n2)[nH]c2ccccc23)cc1	none (no result: PLK1 PBD block, G9a inh, PI5P4K alpha inh, BAZ2B block)
N#Cc1cc2cc3c(cc2nc1SCC(=O)N1CCCC1)OCCO3	G9a inh 28µM
O=C(C1CCC(CNc2nc(=S)[nH]c3ccccc23)CC1)N1CCN(c2ccc(F)cc2)CC1 (centres undefined)	PLK1 PBD block 21.2µM, G9a inh inconclusive, JMJD2A Tudor inh inconclusive, PI5P4K alpha inh inconclusive
CN(CC(=O)Nc1cccc(F)c1)C(=O)CCc1nc2ccccc2c(=O)[nH]1	G9a inh 45µM
CC1=C(/C=C/C(C)=C/C=C/C(C)=C\CO)C(C)(C)CCC1	G9a inh 25µM (no result: HP1b binding inh, PLK1 PBD block, JMJD2A Tudor inh, PI5P4K alpha inh, BAZ2B block)
CCCCOc1ccc(S(=O)(=O)NC(=O)C2(C)CCN2C(=O)Cc2ccccc2Cl)cc1 (centres undefined)	none (no result: HP1b binding inh, G9a inh, JMJD2A Tudor inh, BAZ2B block)
CC(=O)C1=C(c2ccc(C)cc2)N(C(C)=O)n2c(nnc2-c2ccccc2)S1	none (no result: PLK1 PBD block, PI5P4K alpha inh)
CC(C)(C)c1nc(SCC(=O)N2CCCC2)c2ccccc2n1	G9a inh 50.1µM
O=C1c2ccccc2C(=O)N1CCc1c[nH]c2ccc(O)cc12	G9a inh inconclusive
C=CCN(CC=C)C(=S)NC(=O)c1ccc(-c2ccccc2)cc1	JMJD2A Tudor inh inconclusive, BAZ2B block 6.3µM
Oc1ccc(/C=C/c2cc(O)cc(O)c2)cc1	G9a inh 7.9µM!
CCOC(=O)NC(NC(=S)Nc1ccc(OC)cc1)C(Cl)(Cl)Cl (centres undefined)	G9a inh 6.3µM
CC1=C(C(=O)N2CCOCC2)CC(CC(=O)NC2CCCCC2)C(=O)N1Cc1ccc(C(C)(C)C)cc1 (centres undefined)	none (no result: HP1b binding inh, G9a inh, JMJD2A Tudor inh, BAZ2B block)
CCOC(=O)c1cc(C(=O)Nc2sc3c(c2C#N)CCCC3)nn1C	PLK1 PBD block 21µM, G9a inh 11µM
Cc1nc(Nc2ccc(Cl)c(Cl)c2)sc1C(=O)Nc1ccccc1	PLK1 PBD block 27µM, G9a inh inconclusive, JMJD2A Tudor inh 22µM
Cc1cccc(C)c1Nc1c(-c2ccsc2)nc2cccc(C)n12	G9a inh inconclusive (no result: PLK1 PBD block, PI5P4K alpha inh)
COc1ccccc1CNC(=O)CCCCn1c(=O)c2ccccc2n(Cc2ccccc2F)c1=O	none (no result: PLK1 PBD block, PI5P4K alpha inh)
O=C1COc2cc(S(=O)(=O)CCC(=O)N3CCN(c4ccccc4)CC3)c(Cl)cc2N1	none (no result: PLK1 PBD block, PI5P4K alpha inh)
O=C(CSc1nnc(C2CCCCC2)o1)Nc1ccccc1Cl	none
CC1=CC(=O)C(C(C)=Nc2ccccc2Cl)C(=O)O1 (centres undefined)	G9a inh 50µM, JMJD2A Tudor inh inconclusive
COc1cccc(C2=CC(c3ccccc3O)NC(C)(C)N2)c1 (centres undefined)	none (no result: PLK1 PBD block, G9a inh, PI5P4K alpha inh, BAZ2B block)
CCOc1ccc(NC(=O)c2nn(C)c3c2COc2ccccc2-3)cc1	G9a inh inconclusive (no result: PLK1 PBD block, PI5P4K alpha inh)
Cc1ccc(N2CC(C(=O)Nc3nnc(SCC(=O)NCC4CCCO4)s3)CC2=O)cc1C (centres undefined)	G9a inh 40µM, PI5P4K alpha inh inconclusive
COc1ccc(NC(=S)NC(NC(=O)CCl)C(Cl)(Cl)Cl)c([N+](=O)[O-])c1 (centres undefined)	HP1b binding inh inconclusive, PLK1 PBD block 12µM, G9a inh 25µM, JMJD2A Tudor inh inconclusive, PI5P4K alpha inh -55, BAZ2B block inconclusive
C/C(N)=C(/C#N)C(=O)COC(=O)c1cccc(C)c1O	none
Cn1c(=O)c2c(nc(NN=C3CCCCC3)n2C)n(C)c1=O	HP1b binding inh inconclusive, G9a inh 50.1µM (no result: BAZ2B block)
O=C1Nc2ccccc2C1C(C[N+](=O)[O-])c1ccccc1 (centres undefined)	none
CC1=C(C(=O)OCc2ccccc2)C(c2ccc(Br)cc2)NC(=O)N1CCCCCC(=O)O (centres undefined)	none (no result: G9a inh, BAZ2B block)
COc1ccccc1OCC(=O)NCC1CCCN(C(=O)c2ccccc2SC)C1 (centres undefined)	PLK1 PBD block 3.4µM, JMJD2A Tudor inh inconclusive, PI5P4K alpha inh inconclusive
O=C(O)c1cc(N/N=C/c2ccc(-c3ccc(F)cc3)o2)ccc1Cl	PLK1 PBD block inconclusive, G9a inh 50µM, BAZ2B block inconclusive
COc1ccc(OC)c(NC(=O)CSc2nnc(Cc3cccn3C)n2-c2ccc(F)cc2)c1	G9a inh inconclusive, BAZ2B block 50.1µM
Cc1ccc(C(=O)Nc2ccc(Oc3ccc(C(=O)O)c(C(=O)O)c3)cc2)cc1C	PLK1 PBD block inconclusive, G9a inh inconclusive, JMJD2A Tudor inh 79µM
CC(=O)Nc1ccc(Nc2nc(C)cc(C)n2)cc1	none
CCCCn1c(SCn2nnc3ccccc3c2=O)nc2cc(S(N)(=O)=O)ccc21	G9a inh inconclusive (no result: PI5P4K alpha inh)
CC(=O)C1=C(O)C(=O)N(CC#N)C1c1cccs1 (centres undefined)	JMJD2A Tudor inh 79µM
Cc1ccccc1C(=O)Nc1ccccc1N1CCCCC1	none
Cc1ccc(N2CCN(c3ccc(C)cc3)C2c2ccncc2)cc1	HP1b binding inh inconclusive, G9a inh 35.5µM
N#Cc1c(NC(=O)COC(=O)c2nccnc2N)sc2c1CCCC2	G9a inh 45µM, JMJD2A Tudor inh 25µM, PI5P4K alpha inh inconclusive, BAZ2B block 79µM
COc1ccccc1N1CCN(/N=C/c2cccc(Cl)c2)CC1	G9a inh 18µM, JMJD2A Tudor inh 50µM, BAZ2B block inconclusive
CCOc1cc(C2NC(=S)NC(C)=C2C(=O)Nc2ccccc2)ccc1O (centres undefined)	PLK1 PBD block inconclusive
CCC(CO)Oc1cc(NCc2ccc(C(C)(C)C)cc2)c2ncn(C(C)C)c2c1 (centres undefined)	JMJD2A Tudor inh 25µM (no result: G9a inh, BAZ2B block)
O=C(Oc1ccc(Br)cc1C(=S)N1CCOCC1)c1ccc([N+](=O)[O-])cc1[N+](=O)[O-]	HP1b binding inh inconclusive, PLK1 PBD block 6µM, G9a inh 8.9µM, JMJD2A Tudor inh inconclusive, BAZ2B block inconclusive
COc1cccc(/C=C2\SC(N3CCCC(C)C3)=NC2=O)c1OC (centres undefined)	PLK1 PBD block inconclusive, G9a inh 71µM
O=C(c1ccc(F)cc1)N1CCN(c2ccc([N+](=O)[O-])cc2-n2cccc2)CC1	G9a inh 50µM, JMJD2A Tudor inh inconclusive, BAZ2B block inconclusive
CN(CC(=O)Nc1ncn[nH]1)S(=O)(=O)c1ccc(Cl)cc1	G9a inh 89µM, JMJD2A Tudor inh inconclusive, BAZ2B block 50µM
